# Assay results from PubChem BioAssay (NCATS).
# Inconclusive results are not listed. Where a call stands in place of a potency, no number is given. Calls of active or inactive are those of the source. Unless noted, calls follow the shape of the dose curve; as a rule, active = well fitted curve in the direction sought with a large enough effect; inconclusive = small, poorly fitted or top-dose-only effect, or another doubt; inactive = no such curve, though single readings can be large; an effect the other way counts as inactive or inconclusive.
# Tests used:
# [1] = target: Lysosomal acid glucosylceramidase (Homo sapiens) (UniProt P04062); assay: Glucocerebrosidase-p2 (AID 348; in the data active = potency below about 10 µM; also: potency is read from the fitted curve at half-maximal effect); details: purified GBA, blue fluorogenic substrate, 40 min
# Method in brief: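 Normal human glucocerebrosidase (0.2 nM) with blue fluorogenic substrate (80 uM final) in citrate/phosphate pH 5.9 with 10mM sodium taurocholate, 0.01% tween-20; 40 min RT, NaOH/glycine stop; fluorescence Ex 365/Em 440; AC50 from a titration from 0.6 nM upwards.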
# [2] = AP1 Signaling Pathway (AID 357; active = well fitted curve in either direction with a large enough effect, not every such curve was filed as active;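 also: ME-180 reporter cells stimulated with EGF at its EC50 level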)
# Method in brief: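 In this screen, ME-180 cells in Opti-MEM with 0.5% dialyzed FBS received EC50 EGF and compound titrations for 5 h. AP-1 reporter beta-lactamase was detected via CCF4 ratio, giving AC50 for positive and negative modulators.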
# [3] = target: Cytochrome P450 1A2 (Homo sapiens) (UniProt P05177); assay: p450-cyp1a2 (AID 410; calls by dose curve; also: potency is read from the fitted curve at half-maximal effect)
# Method in brief: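 Read-out is luminescence from luciferin produced by CYP1A2 demethylation of Luciferin-ME (100uM, at Km). Detection reagent stopped the 60 min NADPH-dependent reaction; signals were normalized to 57 uM furafylline.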
# [4] = NFAT Signaling Pathway (AID 444; active = well fitted curve in either direction with a large enough effect, not every such curve was filed as active;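 also: carbachol stimulus at about its EC50 of 1 µM final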); details: Jurkat NFAT-bla M1, carbachol, beta-lactamase ratio, 5 h; at 7.69 µM (top of the series)
# Method in brief: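 Read-out: CCF4 FRET ratio (460 nm/530 nm) after 1 h RT dye loading, used for %activity and AC50 from titration series. Cells: Jurkat NFAT-β-lactamase/M1 line, treated with compound plus 1 uM carbachol for 5 h, 37 °C.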
# [5] = Stat Signaling Pathway (AID 446; active = well fitted curve in either direction with a large enough effect, not every such curve was filed as active;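 also: ME-180 cervical cancer cells given 40 pM IL-6 alongside compound; SIE-controlled beta-lactamase reporter measured as 460/530 nm FRET emission ratio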)
# Method in brief: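 Overnight-plated ME-180 cells bearing a STAT Inducible Element beta-lactamase reporter; 5 h co-exposure to compound and 40 pM IL-6; values normalized to 300 pM IL-6 and 125 nM JAK inhibitor controls.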
# [6] = target: Glucocorticoid receptor (Homo sapiens) (UniProt P04150); assay: GR-EFC Redistribution (AID 451; calls by dose curve; also: potency is read from the fitted curve at half-maximal effect); details: CHO-K1 GR-EFC translocation, beta-gal luminescence, 2 h
# Method in brief: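 Translocation of GR-ED fusion to nuclear EA restores b-gal, read by luminescence after 1 h room-temperature detection. Engineered CHO-K1 biosensor cells, 1,000/well, exposed 2 h at 37 C to titrations up to 46 uM final.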
# [7] = target: Mitogen-activated protein kinase 10 (Mus musculus) (UniProt Q61831); assay: JNK3 AlphaScreen Assay (AID 530; active = well fitted curve in either direction with a large enough effect, not every such curve was filed as active;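 also: kinase came from lysate of stimulated human HepG2 cells; signal reports phosphorylation of biotinylated GST-cJun 1-79 at Ser73 with 10 µM ATP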)
# Method in brief: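 Kinase buffer: 20 mM Tris-HCl pH 7.6, 10 mM MgCl2, 1 mM DTT, 0.1 mM Na3VO4, 0.01% Tween-20; ATP 10 uM. Substrate biotin-GST-cJun(1-79), enzyme from activated HepG2 lysates. Detection by Ser73 phospho-antibody AlphaScreen.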
# [8] = target: Cytochrome P450 3A4 (Homo sapiens) (UniProt P08684); assay: qHTS Assay for Activators of Cytochrome P450 3A4 (AID 885); also: nearly all actives have a fitted effect of over 65% in size
# Method in brief: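 Using 20nM recombinant human CYP3A4 in potassium phosphate (200mM), substrate Luciferin-PPXE at 25uM, luminescent luciferin detection followed a 60-min RT NADPH reaction; data scaled to 57 uM ketoconazole.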
# [9] = qHTS Assay for Lipid Storage Modulators (AID 1519; calls by dose curve); details: Drosophila S3 cells, BODIPY lipid droplet/cell ratio, laser cytometry, cells loaded with oleic acid; for activity change, negative = inhibition: at 57.5 µM (top of the series)
# Method in brief: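 Cells seeded at 5,000 per well were treated with compounds over a concentration series and loaded with oleic acid (400 uM, as added). Lipid droplet fluorescence (488 nm excitation, 500-530 nm channel) was read by laser-scanning cytometry and normalized to 20 uM Triacsin C.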
# [10] = Counterscreen qHTS for small molecule stabilizers of the endoplasmic reticulum resident proteome: GLuc-NoTag assay (AID 1508627);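 also: SH-SY5Y cells given compound then 100 nM thapsigargin to empty ER calcium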
# Method in brief: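 Counterscreen line: SH-SY5Y-GLuc-NoTag cells, treated with compound 19 hr before a 4 hr, 100 nM thapsigargin calcium depletion. Secreted Gaussia luciferase in the medium was measured by luminescence after coelenterazine was added (0.07x final), with cells unlysed.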
# [11] = Cell Viability qHTS for small molecule stabilizers of the endoplasmic reticulum resident proteome (AID 1508629); details: cell viability counter-screen, 100 nM thapsigargin for final 4 h;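 also: human SH-SY5Y neuroblastoma cells carrying the GLuc-SERCaMP reporter; compound exposure about 46 h in total before the viability read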
# [12] = target: Cytochrome P450 3A4 (Homo sapiens) (UniProt P08684); assay: qHTS Assay for Inhibitors and Substrates of Cytochrome P450 3A4 (AID 884); also: nearly all actives have a fitted effect of over 50% in size
# Method in brief: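 Luminescent readout of luciferin produced by CYP3A4 (20 nM) dealkylation of Luciferin-PPXE, 25 uM (its KM). NADPH-driven reaction ran 60 min at RT after 10 min compound preincubation; data scaled to 57 uM ketoconazole as 100% inhibition.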
# [13] = Confirmation and Secondary Assay for Modulators of Hemoglobin Beta Chain Splicing at IVS2 654 locus (AID 910);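 also: HeLa cells stably carrying EGFP split by mutant beta-globin IVS2-654 intron; per-well total GFP intensity by laser scanning cytometry after 2-day treatment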
# Method in brief: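 Readout: per-well total peak green fluorescence (488 nm ex, 500–520 nm em) from objects 5–250 µm, reflecting correct splicing of an EGFP-654 reporter. Compounds were applied for 2 days at 37 °C to overnight-plated HeLa EGFP-654 cells; controls were DMSO and 500 nM IVS2-654 PNA.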
# [14] = Confirmation and Secondary Assay for Modulators of Hemoglobin Beta Chain Splicing at IVS2 705 locus (AID 930);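 also: HeLa cells stably expressing the EGFP-705 splicing reporter; GFP fluorescence per well restored by corrected splicing of the IVS2-705 intron in EGFP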
# Method in brief: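 Assay measures total GFP intensity per well in HeLa EGFP-705 cells after 2 days with compound; mis-splicing normally truncates EGFP, so fluorescence indicates corrected splicing.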
# [15] = Primary qHTS for small molecule stabilizers of the endoplasmic reticulum resident proteome: Secreted ER Calcium Modulated Protein (SERCaMP) assay (AID 1508630)
# Method in brief: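 The SH-SY5Y reporter protocol was run at 3 concentrations up to 38.3 uM (primary) or 11 concentrations (follow-up): 16 h compound, 100 nM thapsigargin for 4 h, then extracellular luciferase luminescence.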
# [16] = target: Calcium and integrin-binding protein 1 (Homo sapiens) (UniProt Q99828); assay: Primary qHTS for Identification of Calcium Integrin Binding Protein 1 (CIB1) Competitor (AID 1508620);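 also: GST tagged CIB1 binding a fluorescein labelled alphaIIb integrin peptide tracer; top concentration of the series differs between compounds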
# Method in brief: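 CIB1-GST (1 uM final) and compound incubated 15 min at room temperature before adding FITC-alphaIIb peptide tracer (100 nM final). Competition for binding read by fluorescence polarization (ex 480, em 540) after another 15 min at room temperature.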
# [17] = target: 3',5'-cyclic-AMP phosphodiesterase 4B (Homo sapiens) (UniProt Q07343); assay: qHTS Assay for Inhibitors of PDE-IV (AID 607; active = well fitted activation curve with a large enough effect in the main read-out, with a control signal flat, not every such curve was filed as active)
# Method in brief: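 Live HEK293 cells with a modified cyclic nucleotide-gated (CNG) channel report intracellular cAMP via membrane-potential dye fluorescence (ex 535/em 590 nm). Endogenous PDE-IV was targeted. Compounds were tested at up to 22.9 uM final; RO 20-1724 100 uM served as control.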
# [18] = tested on: HIV-1 nucleocapsid protein NCp7 (binding to TG oligonucleotide); assay: HIV Nucleocapsid (AID 346; call rule not given here;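 also: potency is read from the fitted curve at half-maximal effect; potency is for inhibitors that block NC binding and lower polarization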); details: HIV-1 NC / fluorescein-TGTGTGTG probe, fluorescence polarization
# Method in brief: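 Fluorescence polarization binding of 100 nM HIV-1 NC to 10 nM fluorescein-labelled TG4xF oligonucleotide. Buffer was Hepes pH 7.5 with 250mM NaCl, 1uM ZnCl2, TCEP and 2-mercaptoethanol. Compounds were incubated 1 hr at room temperature before the read.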
# [19] = qHTS Assay for Identification of Small Molecule Agonists for Hypoxia Response Element Signaling Pathway (AID 914; active = well fitted activation curve with a large enough effect in the signal ratio, with a control signal flat, not every such curve was filed as active; the % refers to the signal ratio); details: ME-180 (cervical carcinoma) HRE-bla reporter, beta-lactamase ratio, CoCl2, 17 h; activation: stronger effect = higher value
# Method in brief: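 Compounds in a titration series were added to ME-180 reporter cells alongside an EC50 level of CoCl2. After 17 hours, beta-lactamase activity was read as the 460nm/530nm emission ratio of CCF4, giving AC50 values.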
# [20] = measured here: cell count channel max response
# [21] = measured here: lipid channel max response
# Cytochrome P450 3A4 (Homo sapiens), sequence (P08684 whole entry, looked up): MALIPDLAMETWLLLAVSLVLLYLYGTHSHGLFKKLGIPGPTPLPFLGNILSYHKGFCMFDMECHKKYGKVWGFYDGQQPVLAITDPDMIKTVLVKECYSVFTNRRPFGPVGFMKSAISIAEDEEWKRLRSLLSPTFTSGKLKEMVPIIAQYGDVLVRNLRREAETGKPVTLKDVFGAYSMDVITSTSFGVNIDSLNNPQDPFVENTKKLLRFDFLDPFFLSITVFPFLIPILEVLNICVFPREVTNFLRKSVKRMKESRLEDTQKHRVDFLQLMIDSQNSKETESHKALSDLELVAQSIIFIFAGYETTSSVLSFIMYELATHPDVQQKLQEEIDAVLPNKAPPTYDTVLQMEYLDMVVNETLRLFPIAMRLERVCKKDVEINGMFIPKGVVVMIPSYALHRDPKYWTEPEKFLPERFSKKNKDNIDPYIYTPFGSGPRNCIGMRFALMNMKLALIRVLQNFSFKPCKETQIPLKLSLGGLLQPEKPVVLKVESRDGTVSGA
# Calcium and integrin-binding protein 1 (Homo sapiens), sequence (Q99828 whole entry, looked up): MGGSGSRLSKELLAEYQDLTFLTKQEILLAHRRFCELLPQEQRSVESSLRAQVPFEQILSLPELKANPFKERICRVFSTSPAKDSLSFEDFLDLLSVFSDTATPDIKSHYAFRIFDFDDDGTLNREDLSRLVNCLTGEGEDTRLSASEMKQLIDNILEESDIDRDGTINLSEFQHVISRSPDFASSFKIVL
# Glucocorticoid receptor (Homo sapiens), sequence (P04150 whole entry, looked up, the tested form may be a part): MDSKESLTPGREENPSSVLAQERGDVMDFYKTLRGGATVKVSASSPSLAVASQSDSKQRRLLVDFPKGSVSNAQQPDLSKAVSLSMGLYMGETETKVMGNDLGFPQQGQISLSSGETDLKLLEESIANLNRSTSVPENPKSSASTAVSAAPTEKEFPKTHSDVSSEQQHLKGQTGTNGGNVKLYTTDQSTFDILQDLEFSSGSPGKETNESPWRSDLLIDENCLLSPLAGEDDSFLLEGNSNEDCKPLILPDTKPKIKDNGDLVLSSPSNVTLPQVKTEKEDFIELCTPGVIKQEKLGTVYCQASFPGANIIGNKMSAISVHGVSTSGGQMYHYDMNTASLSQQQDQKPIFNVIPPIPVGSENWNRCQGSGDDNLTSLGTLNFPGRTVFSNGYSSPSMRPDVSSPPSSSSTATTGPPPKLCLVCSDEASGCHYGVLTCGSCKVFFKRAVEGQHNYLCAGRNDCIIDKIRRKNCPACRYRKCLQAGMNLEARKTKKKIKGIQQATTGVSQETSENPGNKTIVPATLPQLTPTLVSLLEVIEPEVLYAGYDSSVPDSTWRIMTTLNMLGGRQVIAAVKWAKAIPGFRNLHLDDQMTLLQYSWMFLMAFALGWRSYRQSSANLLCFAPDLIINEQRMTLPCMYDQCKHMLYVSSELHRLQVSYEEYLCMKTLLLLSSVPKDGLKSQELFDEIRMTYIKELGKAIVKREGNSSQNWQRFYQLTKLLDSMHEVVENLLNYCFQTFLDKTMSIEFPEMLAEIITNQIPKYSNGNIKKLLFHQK
# Cytochrome P450 1A2 (Homo sapiens), sequence (P05177 whole entry, looked up): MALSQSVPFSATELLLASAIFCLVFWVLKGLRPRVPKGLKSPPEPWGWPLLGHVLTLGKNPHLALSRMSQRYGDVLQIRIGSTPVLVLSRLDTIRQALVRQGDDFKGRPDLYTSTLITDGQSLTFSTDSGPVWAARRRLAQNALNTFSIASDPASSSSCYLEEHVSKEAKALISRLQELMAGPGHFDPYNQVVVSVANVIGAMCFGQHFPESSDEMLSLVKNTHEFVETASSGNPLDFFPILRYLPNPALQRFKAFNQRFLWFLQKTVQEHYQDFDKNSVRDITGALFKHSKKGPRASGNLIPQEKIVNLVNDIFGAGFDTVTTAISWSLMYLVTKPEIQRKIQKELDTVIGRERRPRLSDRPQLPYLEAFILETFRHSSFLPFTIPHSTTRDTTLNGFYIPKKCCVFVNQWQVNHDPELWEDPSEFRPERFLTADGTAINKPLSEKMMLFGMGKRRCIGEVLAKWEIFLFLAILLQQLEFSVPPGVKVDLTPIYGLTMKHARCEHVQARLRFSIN
# 3',5'-cyclic-AMP phosphodiesterase 4B (Homo sapiens), sequence (Q07343 whole entry, looked up): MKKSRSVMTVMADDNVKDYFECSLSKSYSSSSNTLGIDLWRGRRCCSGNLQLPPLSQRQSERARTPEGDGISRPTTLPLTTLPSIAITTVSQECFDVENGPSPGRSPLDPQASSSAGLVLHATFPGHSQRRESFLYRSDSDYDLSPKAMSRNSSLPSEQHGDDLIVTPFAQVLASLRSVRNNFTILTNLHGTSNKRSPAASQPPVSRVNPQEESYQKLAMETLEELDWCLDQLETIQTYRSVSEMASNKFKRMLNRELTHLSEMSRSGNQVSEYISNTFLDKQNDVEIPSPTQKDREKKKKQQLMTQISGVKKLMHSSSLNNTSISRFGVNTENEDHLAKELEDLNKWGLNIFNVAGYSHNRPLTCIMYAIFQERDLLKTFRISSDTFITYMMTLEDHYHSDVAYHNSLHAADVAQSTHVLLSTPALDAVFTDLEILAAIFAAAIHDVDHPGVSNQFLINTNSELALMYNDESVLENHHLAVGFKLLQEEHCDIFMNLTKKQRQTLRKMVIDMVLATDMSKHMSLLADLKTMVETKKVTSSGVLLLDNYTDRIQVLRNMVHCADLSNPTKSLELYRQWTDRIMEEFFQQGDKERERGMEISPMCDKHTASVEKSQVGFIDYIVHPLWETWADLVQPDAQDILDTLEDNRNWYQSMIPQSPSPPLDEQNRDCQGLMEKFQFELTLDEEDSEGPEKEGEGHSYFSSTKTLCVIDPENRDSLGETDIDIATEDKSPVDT
# Lysosomal acid glucosylceramidase (Homo sapiens), sequence (P04062 whole entry, looked up): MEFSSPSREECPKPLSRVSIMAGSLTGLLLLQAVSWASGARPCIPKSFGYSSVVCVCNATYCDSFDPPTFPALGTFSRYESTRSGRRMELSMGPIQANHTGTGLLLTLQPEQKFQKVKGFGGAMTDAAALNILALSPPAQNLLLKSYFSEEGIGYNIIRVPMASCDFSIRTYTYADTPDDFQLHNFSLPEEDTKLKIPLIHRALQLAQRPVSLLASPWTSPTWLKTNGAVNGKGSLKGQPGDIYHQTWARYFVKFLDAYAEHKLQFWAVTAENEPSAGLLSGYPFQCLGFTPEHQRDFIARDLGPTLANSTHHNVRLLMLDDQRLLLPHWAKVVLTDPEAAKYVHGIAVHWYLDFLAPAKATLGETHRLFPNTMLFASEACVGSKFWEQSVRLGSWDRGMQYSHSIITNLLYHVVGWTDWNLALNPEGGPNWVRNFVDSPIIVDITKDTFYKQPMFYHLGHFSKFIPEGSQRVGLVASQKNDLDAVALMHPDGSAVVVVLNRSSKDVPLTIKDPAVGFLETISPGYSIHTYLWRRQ
compound,measurement,setting,value
c1ccc(N2CCCC3(CCNCC3)C2)nc1,Potency,[1],> 11.4 µM (inactive)
same,outcome,[2],inactive
same,Potency,[3],25.1 µM (active)
same,"activity change, negative = inhibition",[4],-27% (inactive)
same,outcome,[5],inactive
same,Potency,[6],> 46 µM (inactive)
same,outcome,[7],inactive
same,Potency,[8],inactive
same,"activity change, negative = inhibition",[9],3.94% (inactive)
same,max response,[9]; [20],2.21%
same,max response,[9]; [21],8.95%
same,outcome,[10],inactive
same,max response,[11],-3.57% (inactive)
CC(=O)C1=C(O)C2C3c4c[nH]c5cccc(c45)CC3C(C)(C)N2C1=O (configuration not stated),Potency,[12],inactive
same,Potency,[13],inactive
same,Potency,[14],inactive
same,"activity change, negative = inhibition",[9],8.13% (inactive)
same,max response,[9]; [20],15.9%
same,max response,[9]; [21],22.7%
same,outcome,[10],inactive
same,max response,[11],-5.15% (inactive)
O=C(O)[C@@H]1Cc2[nH]cnc2C(c2cccnc2)N1 (some centres not stated),outcome,[15],inactive
N#Cc1nc(-c2cccc3ccccc23)oc1NCc1ccccc1,outcome,[16],inactive
CCCC[N+]12C3CC(C(CC)[C@H]1O)[C@@H]1C(O)C4(C[C@@H]12)c1ccccc1N(C)C34 (some centres not stated),outcome,[15],inactive
CCOc1ccc(CCNC(=O)c2cc3cccnc3n2Cc2cccc(C)n2)cc1OCC,outcome,[16],inactive
Cc1nc2ccccn2c1P(=S)(c1ccccc1)c1ccccc1,outcome,[16],inactive
Cn1c(-c2ccccc2)c(P(=S)(c2ccccc2)c2ccccc2)c2ccccc21,outcome,[16],inactive
Cc1cc(-c2nnc3n2CCCCC3)c(C)n1-c1cccnc1,outcome,[16],inactive
COC(=O)N1CCC2(CCN(CC(C)C)CC2)CC1,Potency,[1],> 11.4 µM (inactive)
same,outcome,[2],inactive
same,Potency,[3],inactive
same,outcome,[5],inactive
same,Potency,[6],> 46 µM (inactive)
same,outcome,[7],inactive
same,Potency,[17],inactive
same,"activity change, negative = inhibition",[9],0.631% (inactive)
same,max response,[9]; [20],-7.4%
same,max response,[9]; [21],-4.41%
same,outcome,[15],inactive
CC(C)CN1CCCC2(CCN(C(=O)c3ccncc3)CC2)C1,Potency,[1],> 11.4 µM (inactive)
same,outcome,[2],inactive
same,Potency,[3],12.6 µM (active)
same,outcome,[5],inactive
same,Potency,[6],> 46 µM (inactive)
same,Potency,[17],inactive
same,"activity change, negative = inhibition",[9],5.13% (inactive)
same,max response,[9]; [20],11.3%
same,max response,[9]; [21],20.9%
same,outcome,[15],inactive
CC(C)NC(=O)N1CCCC2(CCN(C(=O)Oc3ccccc3)CC2)C1,Potency,[18],> 20 µM (inactive)
same,Potency,[1],> 11.4 µM (inactive)
same,outcome,[2],inactive
same,Potency,[3],12.6 µM (active)
same,outcome,[5],inactive
same,Potency,[6],> 46 µM (inactive)
same,outcome,[7],inactive
same,Potency,[17],inactive
same,"activity change, negative = inhibition",[9],6.21% (inactive)
same,max response,[9]; [20],27.7%
same,max response,[9]; [21],29.9%
same,outcome,[15],inactive
c1ccc(CN2CC[C@@]3(CCCNC3)C2)cc1,Potency,[1],> 11.4 µM (inactive)
same,outcome,[2],inactive
same,Potency,[3],inactive
same,"activity change, negative = inhibition",[4],2.89% (inactive)
same,outcome,[5],inactive
same,Potency,[6],> 46 µM (inactive)
same,outcome,[7],inactive
same,Potency,[17],inactive
same,Potency,[8],inactive
same,activation,[19],10.9% (inactive)
same,"activity change, negative = inhibition",[9],3.83% (inactive)
same,max response,[9]; [20],8.29%
same,max response,[9]; [21],14.7%
same,outcome,[15],inactive
c1ccc(N2CC[C@@]3(CCCNC3)C2)nc1,Potency,[1],> 11.4 µM (inactive)
same,outcome,[2],inactive
same,Potency,[3],inactive
same,outcome,[5],inactive
same,Potency,[6],> 46 µM (inactive)
same,outcome,[7],inactive
same,Potency,[17],inactive
same,Potency,[8],inactive
same,"activity change, negative = inhibition",[9],2.13% (inactive)
same,max response,[9]; [20],12.4%
same,max response,[9]; [21],16.2%
same,outcome,[15],inactive
